Drawing on PubChem BioAssay (NCI), this text covers growth inhibition for 21 compounds.

The panel holds about 79,000 compounds, 15% with a hit somewhere; the sample as a whole holds those more often. Unmarked numbers belong to inactive results. Calls of active or inactive are those of the source. No stated cut-off is given here; in the data, active means growth inhibition above about 70%; inactive means the rest.

Assay [1] in a line: NCI Yeast Anticancer Drug Screen. Data for the rad50 strain (AID 155).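 Further: 0% = growth of vehicle-only cultures of the same strain.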 The note with it: S. cerevisiae rad50 strain growth inhibition; at 50.0 µM; active compounds read high. In short, it runs like this: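 Yeast carrying a defined DNA repair defect were exposed to test compounds, and growth was compared with vehicle-treated controls to give percent inhibition.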
Assay [2] is described as follows: NCI Yeast Anticancer Drug Screen. Data for the mec2-1 strain (AID 157). To be noted: S. cerevisiae mec2-1 strain, at 50.0 µM, active compounds read high. An outline of the steps:
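Strain: mec2-1 (DNA repair/cell cycle alteration). Compound exposure, then growth measured; inhibition expressed relative to vehicle.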

Assay [3] is described as follows: NCI Yeast Anticancer Drug Screen. Data for the sgs1 mgt1 strain (AID 161).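 Further: 0% = growth of cultures given vehicle only.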 The note with it: S. cerevisiae sgs1 mgt1 strain, at 50.0 µM, active compounds read high. An outline of the steps:
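Mutant yeast exposed to compound; growth scored against vehicle-only wells.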

Assay [4] can be described thus: NCI Yeast Anticancer Drug Screen. Data for the cln2 rad14 strain (AID 165).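 Further: 0% = growth equal to vehicle treated cultures.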 The note with it: S. cerevisiae cln2 rad14 strain, at 50.0 µM, active compounds read high. An outline of the steps: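 Compounds are applied to the cln2 rad14 yeast strain, and growth is then compared with that of vehicle-treated cultures to give inhibition.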
The nature of assay [5]: NCI Yeast Anticancer Drug Screen. Data for the bub3 strain (AID 167). The note with it: S. cerevisiae bub3 mutant strain, at 50.0 µM, active compounds read high. In short, it runs like this: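 Compounds were applied to a genetically altered yeast strain carrying a cell-cycle control defect. Growth inhibition was scored against vehicle-treated controls.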
Assay [6] is described as follows: NCI Yeast Anticancer Drug Screen. Data for the mlh1 rad18 strain (AID 175). The note with it: S. cerevisiae mlh1 rad18 strain growth inhibition; at 50.0 µM; active compounds read high. An outline of the steps: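 Read-out is yeast growth inhibition, calculated against vehicle-only controls. The compound was applied to a strain engineered with DNA damage repair alterations.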

Take `CC1(C)CC(=O)C2=C(SC3=C(C2)C(=O)CC(C)(C)S3)S1`: the growth inhibition in assay [1] was -5.75%; in assay [2] it was -2.5%; in assay [3], 2.8%; in assay [4], -7.25%; in assay [5], -9.85%; in assay [6] it was -3.3%.

Turning to `CCCCCCCCCCCCCCCCCCNC(=O)Nc1ccc(OC)cc1OC`, the growth inhibition in assay [1] was 15.4%; in assay [2], 37%; in assay [3], -0.3%; in assay [4], 3%; in assay [5], 2.8%; in assay [6], 13.3%.

On to `O=C(/C=N\O)c1ccccc1[N+](=O)[O-]`, for which the growth inhibition in assay [1] was -5.6%; in assay [2], -4.85%; in assay [3], 7.6%; in assay [4], -37.5%; in assay [5] it was -1.35%; in assay [6] it was -19.1%.

With `CC1(C)C(=O)C(C)(C)C(=O)C(C)(C)C1=O`, the growth inhibition is 2.45% in assay [1]; -15.7% in assay [2]; 5.4% in assay [3]; 16.9% in assay [4]; 11.3% in assay [5]; -0.3% in assay [6].

Turning to `Cc1cc2nc3[nH]c(=O)c4c(n3c2cc1C)CCC4`, the growth inhibition in assay [1] is 0%; in assay [2], -6.8%; in assay [3], 0.2%; in assay [4], -8.95%; in assay [5], 8.45%; in assay [6], -15.2%.

Turning to `CC(C)C1=C(Cc2ccccc2)C(=O)O/C1=C\c1ccc(O)c(Cl)c1`, the growth inhibition in assay [1] was 2.8%; in assay [2], -22.9%; in assay [3] it was 28.2%; in assay [4], 21.4%; in assay [5] it was 6.05%; in assay [6], -20.1%.

For `CC1(C)CC(=O)C2=C(C1)NC1=C(C2)C(=O)CC(C)(C)C1`, the growth inhibition is -15.4% in assay [1]; -5.7% in assay [2]; -22.4% in assay [3]; 19.9% in assay [4]; 7.6% in assay [5]; 12.8% in assay [6].

In the case of `COc1cc2c[n+](C)c(-c3ccc(Cl)c(Cl)c3)c(OC)c2cc1OC`, the growth inhibition in assay [1] is 56.1%; in assay [2], 8.15%; in assay [3], 41.5%; in assay [4], 31.4%; in assay [5], 14.9%; in assay [6] it was 41.5%.

As for `O=C(/C=C/c1ccccc1)/C=N/N1C(=S)N(c2ccccc2)C(=Nc2ccccc2)C1=Nc1ccccc1`, the growth inhibition is -7.4% in assay [1]; -15.8% in assay [2]; -12.9% in assay [3]; -20.2% in assay [4]; -20.1% in assay [5]; -21.6% in assay [6].

Consider `CCCCCCCCCCCC(=O)O` (tested in a mixture with another compound), for which the growth inhibition in assay [1] was -15.7%; in assay [2] it was 7.5%; in assay [3] it was -41.6%; in assay [4] it was -39.9%; in assay [5] it was -32.6%; in assay [6], -13.5%.

With `N=C(N)C=O`, the growth inhibition in assay [1] is -12.4%; in assay [2], 0.3%; in assay [3] it was 5.45%; in assay [4], 0.05%; in assay [5] it was 1.45%; in assay [6], -7.95%.

As for `N#CC1(Cl)CC2CC1C1N=NN(c3ccccc3)C21` (stereo unspecified), the growth inhibition is -24.6% in assay [1]; -15.3% in assay [2]; -0.25% in assay [3]; -58% in assay [4]; 25.6% in assay [5]; 0.75% in assay [6].

In the case of `CCC(C)(C)c1ccc(OCCO)cc1`, the growth inhibition in assay [1] was -29.2%; in assay [2], -29.4%; in assay [3], -20.8%; in assay [4] it was -12.9%; in assay [5], -19.2%; in assay [6], -23.4%.

Regarding `CCCCCCCCCCCCCCCC[N+](C)(C)Cc1ccccc1`, the growth inhibition in assay [1] was 99.2% (active); in assay [2], 99% (active); in assay [3] it was 99.3% (active); in assay [4], 99% (active); in assay [5], 98.8% (active); in assay [6] it was 98.9% (active).

`CS(=O)(=O)N1CCCN(S(C)(=O)=O)COC1`: the growth inhibition in assay [1] is 6.2%; in assay [2] it was -6.65%; in assay [3], -8.75%; in assay [4], -2.45%; in assay [5], 13.4%; in assay [6], -0.35%.

With `CCCCCCc1cc(C(=O)N/N=C/c2ccccc2O)c2ccccc2n1`, the growth inhibition in assay [1] was -35.2%; in assay [2], -8.1%; in assay [3] it was 16%; in assay [4], -13.2%; in assay [5] it was 67.6%; in assay [6], -2.95%.

With `c1ccc2c(C3=NCCO3)cccc2c1`, the growth inhibition is 11.7% in assay [1]; 9.7% in assay [2]; 8.3% in assay [3]; -34.6% in assay [4]; 4% in assay [5]; 11.8% in assay [6].

Consider `CC(=O)OCC1OC=CC(OC(C)=O)C1OC(C)=O` (stereo unspecified), for which the growth inhibition in assay [1] was -23.1%; in assay [2], -18.8%; in assay [3], -8.55%; in assay [4], -5.85%; in assay [5], -25.8%; in assay [6], -7.5%.

Regarding `COc1ccc(-c2nc(N)nc3c2CN(CCCC(=O)O)C3=O)cc1`, the growth inhibition in assay [1] was -4.65%; in assay [2], 30.3%; in assay [3] it was -4.25%; in assay [4], -30.8%; in assay [5] it was 9.3%; in assay [6], -10.4%.

Consider `S=c1[nH]nc(SCc2ccc(Cl)cc2Cl)c2[nH]cnc12`, for which the growth inhibition was -2.15% in assay [1]; 1.4% in assay [2]; 11.4% in assay [3]; -32.4% in assay [4]; -0.5% in assay [5]; -6% in assay [6].

In the case of `O=CC1N=C(Cc2ccccc2)OC1=O` (stereo unspecified), the growth inhibition in assay [1] is 25.6%; in assay [2], 10%; in assay [3] it was -6.2%; in assay [4], -4.55%; in assay [5] it was -7.35%; in assay [6], 8.2%.
